Assay results: PubChem BioAssay AID1645887 (National Center for Advancing Translational Sciences (NCATS), 2021)
Where “and” joins values, the source holds several entries; their conditions need not be identical. Equal values may be shown once. Among all 16,000 compounds or so, about 40 (0.2%) were called active. About 1% were inconclusive and are not listed. The sample holds actives, similar compounds and a random draw of the others, so the mix is not that of the screen. The source holds several records for some structures; these can differ, active in one and inactive in another. A number with no mark means an inactive call. Calls follow the shape of the dose curve; as a rule, active = well fitted activation curve with a large enough effect; inconclusive = small, poorly fitted or top-dose-only effect, or another doubt; inactive = no such curve, though single readings can be large or run the other way.

These molecules were tested against Rap guanine nucleotide exchange factor 4 (Homo sapiens) (UniProt Q8WZA2) (assay: Validation qHTS for agonist of cAMP-regulated guanine nucleotide exchange factor 4 (EPAC2)). Settings: EPAC2 Rap1B BODIPY-GDP exchange, fluorescence; activation: active compounds read high.
Chain of Rap guanine nucleotide exchange factor 4 (Homo sapiens) (Q8WZA2 whole entry, looked up): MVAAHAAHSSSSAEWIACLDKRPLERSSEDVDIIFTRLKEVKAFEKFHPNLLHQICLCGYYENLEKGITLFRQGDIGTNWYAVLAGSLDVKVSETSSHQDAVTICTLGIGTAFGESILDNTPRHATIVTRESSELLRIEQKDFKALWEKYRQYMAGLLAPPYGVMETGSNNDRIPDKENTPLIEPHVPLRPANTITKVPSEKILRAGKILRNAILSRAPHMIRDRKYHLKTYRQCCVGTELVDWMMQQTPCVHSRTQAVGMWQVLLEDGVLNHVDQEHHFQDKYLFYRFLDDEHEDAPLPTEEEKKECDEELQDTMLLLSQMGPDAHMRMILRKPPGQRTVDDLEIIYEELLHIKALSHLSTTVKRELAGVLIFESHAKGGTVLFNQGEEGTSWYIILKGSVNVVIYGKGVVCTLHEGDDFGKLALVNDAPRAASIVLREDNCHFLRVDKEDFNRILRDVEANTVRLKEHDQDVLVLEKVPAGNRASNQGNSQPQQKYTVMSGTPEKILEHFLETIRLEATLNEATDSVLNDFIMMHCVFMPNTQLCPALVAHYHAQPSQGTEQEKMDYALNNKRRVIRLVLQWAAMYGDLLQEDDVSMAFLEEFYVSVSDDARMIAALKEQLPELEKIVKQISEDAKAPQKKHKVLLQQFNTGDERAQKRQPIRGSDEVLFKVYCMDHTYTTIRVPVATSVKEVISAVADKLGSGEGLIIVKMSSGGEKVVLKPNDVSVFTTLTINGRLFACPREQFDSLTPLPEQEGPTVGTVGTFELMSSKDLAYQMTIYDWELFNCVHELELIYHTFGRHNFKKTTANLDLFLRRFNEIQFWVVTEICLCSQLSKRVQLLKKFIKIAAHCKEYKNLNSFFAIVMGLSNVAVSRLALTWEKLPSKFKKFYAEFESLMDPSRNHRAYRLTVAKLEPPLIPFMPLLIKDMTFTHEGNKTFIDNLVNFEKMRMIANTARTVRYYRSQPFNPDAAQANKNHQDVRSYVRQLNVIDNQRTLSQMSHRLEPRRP
How it was run: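 Signal normalized against 6.5 mM cAMP as agonist control. Mix of EPAC2 (100 nM), RAP1B-BODIPY-GDP (250 nM) and GDP (50 uM) was read kinetically at 480/540 nm, every 5 min over 30 min, after 5 min room-temperature incubation with compound.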
% is scaled to controls: 0 for no effect and ±100 for the full control effect; potency is read from the fitted curve at half-maximal effect.
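For activation in this document: exchange makes BODIPY-GDP fluorescence drop when released from Rap1B; series mostly up to about 150 µM.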

SMILES | activation | Potency
Oc1cc(-c2nc3ccccc3s2)cc2c1OCCN(Cc1cccn1-c1ccccn1)C2 | 7.3% | –
Cc1cccc(CNc2nc(-c3ccc4c(c3)OCO4)nc3ccccc23)c1 | 5.64% | –
CC(=O)NCCNc1nc(-c2ccccc2CN(C)C)nc2ccccc12 | -19.9% | –
C/C1=C2N=C(/C=C3N=C(/C(C)=C4\[N-][C@@](C)([C@@H]5N=C1[C@](C)(CCC(=O)NCC(C)OP(=O)(O)O[C@H]1[C@@H](O)[C@@H](n6cnc7cc(C)c(C)cc76)O[C@@H]1CO)[C@H]5CC(N)=O)[C@@](C)(CC(N)=O)[C@@H]4CCC(N)=O)[C@@](C)(CC(N)=O)[C@@H]\3CCC(N)=O)C(C)(C)[C@@H]/2CCC(N)=O.CC(=O)O.[Co] (some centres not stated) | – | 56.2 µM (active)
O=C(NCc1nnc2n1CCN(C(=O)c1cccc(Cl)c1)CC2)C1CC1 | -2.97% | –
OC1CCN(Cc2ccc3c(c2)CN(Cc2ccc(Oc4ncccn4)cc2)CCO3)CC1 | -1.28% | –
OC(c1cccnc1)c1ccc2c(c1)CN(Cc1cn(-c3ccccc3)nc1-c1ccccc1)CCO2 (configuration not stated) | -2.05% | –
Cc1cnc(CNc2cc(-c3ccc(N(C)C)cc3)ncn2)cn1 | -19.7% | –
O=c1oc2c(O)c(O)cc3c(=O)oc4c(O)c(O)cc1c4c23 | 0.203% | 126 µM (active)
COC(=O)C1C(O)CC[C@@H]2CN3CCc4c([nH]c5ccccc45)C3C[C@@H]12 (some centres not stated) | -7.23% and -17.2% | –
CCNc1ncc2nc(-c3cccc(C#N)c3)c(=O)n(Cc3cccc(OC)c3)c2n1 | 3.97% | –
CNS(=O)(=O)Cc1ccc2[nH]cc(CCN(C)C)c2c1 | -28% | –
CCNc1ncc2nc(-c3cccs3)c(=O)n(CCC#N)c2n1 | – | 50.1 µM (active)
CC(=O)NCC(=O)NCC1Cc2cc(C)cc(-c3ccccn3)c2O1 (configuration not stated) | 0.493% | –
O=C(O)c1ccc2nc(-c3ccccc3)c(-c3ccccc3)nc2c1 | 11.6% | –
COCCn1c(=O)c(C)nc2cnc(OC)nc21 | -6.26% | –
CN(C)c1ccc(/C=C/c2ccnc3ccccc23)cc1Cl | -5.92% | –
CN(C)c1ccc(C(=C2C=CC(=[N+](C)C)C=C2)c2ccccc2)cc1 | -24.7% | –
COC(=O)C1CCN(Cc2ccc3c(c2)CN(C(=O)c2ccc(-n4cnnn4)cc2)CCO3)CC1 | -3.06% | –
CC[C@@H]1[C@H]2CCCC(=O)N3CC[C@@H](C[C@H]1O)[C@@H]23 | -8.94% | –
Cc1oc(-c2ccccc2NC(=O)C2CCCO2)nc1CNC(=O)c1[nH]c2c(C)ccc(C)c2c1C (configuration not stated) | 8.6% | –
